Screening results: PubChem, ICCB-Longwood Screening Facility, Harvard Medical School
Compounds with a hit are over-represented: about 1.4% of the library has one in this group of screens.
PV pol inh – poliovirus RdRp elongation inhibitors, primary screen, biochemical, fluorescence polarization, total intensity; % elongation, % (compound at 16.7 µg/mL); poliovirus polymerase elongation; hits give low values; Genome polyprotein (Poliovirus type 1 (strain Mahoney)), P03300; actives 0.66% (n = 150,000); in the data active = % elongation below about 90%
Mtb MbtI inh – MbtI salicylate synthase inhibitors, primary screen, biochemical, fluorescence intensity | P9WFX0 | purified MbtI enzyme, fluorescence intensity read-out | inhibition, % (test concentration not listed) | actives 0.89% (n = 100,000) | AID 493033, 2011; in the data active = inhibition mostly above about 56%, no sharp cut-off; inactive = mostly below about 77%
Target sequence (P9WFX0 whole entry, looked up): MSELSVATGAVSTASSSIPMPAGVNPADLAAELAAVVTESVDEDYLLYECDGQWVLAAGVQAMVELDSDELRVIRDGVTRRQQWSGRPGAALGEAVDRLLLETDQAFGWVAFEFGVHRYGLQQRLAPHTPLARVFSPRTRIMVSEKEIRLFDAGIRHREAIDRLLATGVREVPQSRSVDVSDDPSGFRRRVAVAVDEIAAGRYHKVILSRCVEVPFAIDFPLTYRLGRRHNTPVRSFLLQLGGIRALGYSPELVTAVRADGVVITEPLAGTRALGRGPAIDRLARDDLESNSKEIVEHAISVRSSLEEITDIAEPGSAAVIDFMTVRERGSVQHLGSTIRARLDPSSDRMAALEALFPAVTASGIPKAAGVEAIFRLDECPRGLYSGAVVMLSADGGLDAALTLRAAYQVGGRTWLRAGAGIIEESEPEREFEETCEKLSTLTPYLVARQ
Mtb MenB inh – M. tuberculosis MenB inhibitors, primary screen, biochemical, absorbance; inhibition, % (no concentration beside the values); actives 0.43% (n = 100,000); 1,4-dihydroxy-2-naphthoyl-CoA synthase (Mycobacterium tuberculosis (strain ATCC 25618 / …; MenB enzyme assay, absorbance read-out; in the data active = inhibition above about 21%, passing the limit was not always enough
AID504770 – growth inhibition of E. coli YBA685, primary screen, V. cholerae RctB inhibitors | E. coli YBA685 rctB-dependent plasmid, OD600 growth, 3 h; hits give low values | z-score (test concentration not listed) | actives 0.27% (n = 130,000); in the data active = z-score below about -2, passing the limit was not always enough
Hits are given with their value.

`Cc1nc(-c2ccccc2)cc(=O)[nH]1` gave PV pol inh inactive, Mtb MbtI inh inactive, Mtb MenB inh 37 and AID504770 inactive.
CNC(=O)/C(C#N)=C/N(C)C was read as PV pol inh inactive, Mtb MbtI inh inactive, Mtb MenB inh inactive and AID504770 inactive.
`CN(C)CCC(=O)c1ccc2c(c1)OCO2` gave PV pol inh inactive, Mtb MbtI inh inactive, Mtb MenB inh inactive and AID504770 inactive.
For O=C(O)CSc1nccn1Cc1ccccc1 the results were PV pol inh inactive, Mtb MbtI inh inactive, Mtb MenB inh inactive and AID504770 inactive.
Screening Cc1sc(NC(=O)Cn2nc(C(F)(F)F)cc2C)c(C(N)=O)c1C returned PV pol inh 68, Mtb MenB inh inactive and AID504770 inactive.
`O=C1c2ccccc2CC1Sc1nnc(-c2ccco2)c(-c2ccco2)n1` (stereo unspecified) gave PV pol inh inactive, Mtb MbtI inh 97, Mtb MenB inh inactive and AID504770 inactive.
Screening O=C(Cc1ccc2c(c1)OCCO2)NCc1ccco1 returned Mtb MbtI inh inactive, Mtb MenB inh inactive and AID504770 inactive.
For [O-][n+]1onc2cc(Cl)ccc21 the results were PV pol inh inactive, Mtb MbtI inh inactive, Mtb MenB inh inactive and AID504770 inactive.
Screening Nn1c(Cc2ccccc2)n[nH]c1=S returned PV pol inh inactive, Mtb MbtI inh 99, Mtb MenB inh inactive and AID504770 inactive.
For N#Cc1ccc(NC(=O)CCC(=O)c2cccs2)cc1 the results were PV pol inh 83, Mtb MbtI inh inactive, Mtb MenB inh inactive and AID504770 inactive.
For CCOC(=O)c1c(CN2CCOCC2)n(C)c2ccc(O)cc12 the results were PV pol inh 68, Mtb MenB inh inactive and AID504770 inactive.
O=C(Cn1c2ccccc2c2cn[nH]c(=O)c21)NC1CCCC1 was read as AID504770 inactive.
O=C(CSc1nc2c(c(=O)n1-c1ccccc1)SCC2)NC1CCCCC1 was read as AID504770 inactive.
For CN(C)c1ccc(NC(=O)CSc2nc(N)cc(=O)[nH]2)cc1 the results were PV pol inh inactive, Mtb MbtI inh inactive, Mtb MenB inh 28 and AID504770 inactive.
CCCOc1ccc2c3c(c(=O)oc2c1)CCC3 was read as AID504770 inactive.
CC(C)c1cccc(NC(=O)CCc2n[nH]c(=O)[nH]c2=O)c1 was read as Mtb MbtI inh inactive, Mtb MenB inh inactive and AID504770 inactive.
For Cc1[nH]c2ccc(-c3nnc(SCC(=O)N4CCCC4)o3)cc2c1C the results were PV pol inh inactive, Mtb MbtI inh inactive, Mtb MenB inh inactive and AID504770 inactive.
CCN1CSC(=S)N(CC)C1 was read as PV pol inh inactive, Mtb MbtI inh inactive, Mtb MenB inh inactive and AID504770 -2.5.
For Cc1ccc(CC(C#N)Sc2nnc(C)n2Cc2ccccc2)cc1 (stereo unspecified) the results were PV pol inh inactive, Mtb MbtI inh inactive, Mtb MenB inh inactive and AID504770 inactive.
CN(C)CCOC(=O)c1ccc2[nH]c3c(c2c1)CSCC3 was read as PV pol inh inactive, Mtb MbtI inh inactive, Mtb MenB inh inactive and AID504770 inactive.
Screening Fc1ccc(-c2nc3n(n2)Cc2ccccc2-3)cc1 returned PV pol inh inactive, Mtb MbtI inh inactive, Mtb MenB inh inactive and AID504770 inactive.
CCN(CC)C(=O)CSc1nc2cc(Cl)ccc2o1 was read as Mtb MbtI inh inactive and AID504770 inactive.
Screening Cc1ccsc1C=Nc1ccc(O)cc1 returned PV pol inh inactive, Mtb MbtI inh 96, Mtb MenB inh inactive and AID504770 inactive.
For O=C1CC(N2CCSC2=S)C(=O)N1c1cccc(Cl)c1Cl (stereo unspecified) the results were PV pol inh inactive, Mtb MbtI inh inactive and AID504770 inactive.
`O=C(O)CNC(=O)c1ccc(N2CCCC2=O)cc1` gave PV pol inh inactive, Mtb MbtI inh inactive, Mtb MenB inh inactive and AID504770 inactive.
Screening Cc1cc(C)c2c(=O)n(C(=O)c3cccs3)sc2n1 returned PV pol inh inactive, Mtb MbtI inh 100, Mtb MenB inh inactive and AID504770 inactive.
`C/C(=C/C(=O)O)C(=O)Nc1nc(-c2cccs2)cs1` gave Mtb MbtI inh 72, Mtb MenB inh inactive and AID504770 inactive.
For COC(=O)C(C)n1nnc2sc(-c3ccccc3)cc2c1=O (stereo unspecified) the results were PV pol inh inactive.
`S=c1cc(-c2ccccc2)ss1` gave PV pol inh 88.0, Mtb MbtI inh 94.3, Mtb MenB inh inactive and AID504770 inactive.
`Cc1cc(=O)nc2c3ccccc3n(C(C)C(=O)NC(C)C)n12` (stereo unspecified) gave AID504770 inactive.
`CC(C)(C)/C(O)=C/c1nc2cc(Cl)ccc2oc1=O` gave PV pol inh inactive, Mtb MbtI inh inactive, Mtb MenB inh inactive and AID504770 inactive.
Cn1nnnc1SCC(=O)N1c2ccccc2Sc2ccccc21 was read as PV pol inh inactive, Mtb MbtI inh inactive, Mtb MenB inh inactive and AID504770 inactive.
O=C(Cn1c(=O)cnc2ccccc21)NCC(F)(F)F was read as PV pol inh inactive, Mtb MbtI inh inactive, Mtb MenB inh inactive and AID504770 inactive.
Cc1[nH]c(=S)sc1CC(=O)N(C)Cc1ccccc1Cl was read as PV pol inh inactive, Mtb MbtI inh 75.5, Mtb MenB inh inactive and AID504770 inactive.
O=C1NC(=Nc2ccc(F)cc2)CS1 was read as PV pol inh inactive, Mtb MbtI inh 78, Mtb MenB inh inactive and AID504770 inactive.
`COc1cccc(C2N(Cc3ccccc3)C(=O)C2(F)F)c1OC` (stereo unspecified) gave PV pol inh 89.0, Mtb MbtI inh inactive and AID504770 inactive.
O=C(NCCC1=CCCCC1)Nc1noc2c1COc1ccccc1-2 was read as PV pol inh inactive, Mtb MbtI inh inactive, Mtb MenB inh inactive and AID504770 inactive.
`CCS(=O)(=O)c1ccc2oc(=O)c(/C=C(\O)C(C)(C)C)nc2c1` gave PV pol inh inactive, Mtb MbtI inh inactive, Mtb MenB inh 55 and AID504770 inactive.
`CCc1nn(CC(=O)NCc2ccc(C)cc2)c(=O)c2cc3occc3n12` gave PV pol inh 72.
Screening CC(/C=N/N1C(=O)c2ccccc2C1=O)c1ccccc1 (stereo unspecified) returned PV pol inh inactive, Mtb MbtI inh inactive, Mtb MenB inh inactive and AID504770 inactive.
Screening Cn1c2c(c(=O)n(C)c1=O)C(c1ccccc1)C(C#N)=C(N)O2 (stereo unspecified) returned PV pol inh 85.0, Mtb MenB inh inactive and AID504770 inactive.
S=C(NC1CCCC1)N1CCN(c2ccccc2)CC1 was read as PV pol inh inactive, Mtb MbtI inh inactive, Mtb MenB inh inactive and AID504770 inactive.
